Experimental data from PubChem BioAssay (Tox21).
Records with an inconclusive call do not appear. Calls of active or inactive are those of the source. Unless noted, calls come from the whole dose curve. Where a SMILES comes first, the peptide text is derived from it.

Columns and labels:
[1] = target: Androgen receptor (Homo sapiens) (UniProt P10275); assay: qHTS assay to identify small molecule agonists of the androgen receptor (AR) signaling pathway in the presence of an antagonist (AID 1259381); note: nearly all actives have a fitted effect of over 15% in size
Sequence of Androgen receptor (Homo sapiens) (P10275 whole entry, looked up): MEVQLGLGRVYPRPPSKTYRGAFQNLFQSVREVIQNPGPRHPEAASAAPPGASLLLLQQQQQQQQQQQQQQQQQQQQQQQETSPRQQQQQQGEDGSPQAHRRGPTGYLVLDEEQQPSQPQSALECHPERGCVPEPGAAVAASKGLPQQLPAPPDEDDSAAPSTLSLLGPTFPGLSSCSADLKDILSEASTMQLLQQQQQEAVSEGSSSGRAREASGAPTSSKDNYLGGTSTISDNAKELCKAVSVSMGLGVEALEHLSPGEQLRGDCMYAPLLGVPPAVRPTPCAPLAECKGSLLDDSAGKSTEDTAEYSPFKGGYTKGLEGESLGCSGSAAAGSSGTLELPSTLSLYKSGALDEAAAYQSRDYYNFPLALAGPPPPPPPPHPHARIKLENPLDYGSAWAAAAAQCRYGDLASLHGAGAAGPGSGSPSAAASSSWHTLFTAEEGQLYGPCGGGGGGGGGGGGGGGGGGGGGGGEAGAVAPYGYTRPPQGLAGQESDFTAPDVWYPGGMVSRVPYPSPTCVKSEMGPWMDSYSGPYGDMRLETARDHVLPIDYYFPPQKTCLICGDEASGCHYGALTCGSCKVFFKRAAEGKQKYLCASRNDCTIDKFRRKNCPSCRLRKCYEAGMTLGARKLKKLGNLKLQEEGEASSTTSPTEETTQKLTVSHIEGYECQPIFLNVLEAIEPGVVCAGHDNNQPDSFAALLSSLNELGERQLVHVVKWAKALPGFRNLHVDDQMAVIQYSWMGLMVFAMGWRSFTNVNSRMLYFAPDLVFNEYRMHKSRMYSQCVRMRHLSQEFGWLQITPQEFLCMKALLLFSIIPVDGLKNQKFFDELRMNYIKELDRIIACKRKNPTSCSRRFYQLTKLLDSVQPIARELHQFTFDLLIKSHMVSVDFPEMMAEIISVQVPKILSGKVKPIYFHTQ
In short: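 MDA-kb2 human breast carcinoma cells carrying an MMTV-luciferase reporter (AR- and GR-responsive) were treated with compounds at 15 concentrations plus 3.0uM final nilutamide for 16hr at 37C without CO2; luminescence was read after ONE-Glo addition.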

[2] = qHTS assay to identify small molecule antagonists of the estrogen receptor beta (ER-beta) signaling pathway - cell viability counter screen (AID 1259382; active = well fitted curve in the direction sought with a large enough effect in the repeat runs; an effect the other way counts as inactive or inconclusive;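 note: HEK293T cells carrying ER-beta-UAS-bla reporter stimulated with estradiol; series mostly up to about 92 µM; nearly all actives have a fitted effect of over 55% in size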)
In short: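 ER-beta-UAS-bla HEK293T cells (2,000/well, 2% charcoal-stripped FBS) were pre-incubated 6 hr at 37C, then given compound plus 1nM final 17-beta-estradiol for 16 hr. Viability was read in the same wells by CellTiter-Glo luminescence after 30 min at room temperature.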

[3] = target: Estrogen receptor (Homo sapiens) (UniProt P03372); assay: qHTS assay to identify small molecule agonists of the estrogen receptor alpha (ER-alpha) signaling pathway in the presence of an antagonist (AID 1259383); note: top concentration of the series differs between compounds; nearly all actives have a fitted effect of over 15% in size
Sequence of Estrogen receptor (Homo sapiens) (P03372 whole entry, looked up): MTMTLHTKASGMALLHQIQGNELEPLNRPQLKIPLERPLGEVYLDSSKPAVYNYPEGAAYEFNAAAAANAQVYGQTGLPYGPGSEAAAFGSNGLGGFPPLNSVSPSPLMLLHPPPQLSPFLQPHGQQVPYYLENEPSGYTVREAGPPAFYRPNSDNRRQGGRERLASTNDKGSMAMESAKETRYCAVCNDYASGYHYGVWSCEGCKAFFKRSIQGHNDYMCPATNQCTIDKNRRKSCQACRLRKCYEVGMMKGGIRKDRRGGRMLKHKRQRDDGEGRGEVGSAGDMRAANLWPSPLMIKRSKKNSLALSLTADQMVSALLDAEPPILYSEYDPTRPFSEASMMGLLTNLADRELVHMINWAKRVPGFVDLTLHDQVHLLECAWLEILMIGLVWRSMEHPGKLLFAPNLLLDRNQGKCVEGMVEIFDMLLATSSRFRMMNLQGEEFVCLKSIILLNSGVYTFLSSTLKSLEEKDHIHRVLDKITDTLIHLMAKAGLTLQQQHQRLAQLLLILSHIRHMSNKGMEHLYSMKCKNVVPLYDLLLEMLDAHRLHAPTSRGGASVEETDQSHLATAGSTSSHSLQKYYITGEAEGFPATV
In short: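 VM7Luc4E2 cells (endogenous full-length ER-alpha, 4×ERE-luciferase) were precultured 5 days in phenol red-free medium with 10% charcoal-stripped FBS, given 10.0nM ICI-182,780 (final), then treated with compounds at 15 concentrations for 22hr at 37C; luminescence read with ONE-Glo.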

[4] = qHTS assay to identify small molecule agonists or antagonists of the thyroid stimulating hormone receptor (TSHR) signaling pathway - wild type cell line counter screen (AID 1259384)
In short: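 Wild-type HEK293 cells were plated 18 h at 37 C/5% CO2, pin-dosed with compound plus Ro20-1724 medium, held 30 min at room temperature, then given cAMP-d2 and anti-cAMP-cryptate; fluorescence was read after 1 h. Fifteen concentrations, triplicate.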

[5] = target: Thyrotropin receptor (Homo sapiens) (UniProt P16473); assay: qHTS assay to identify small molecule antagonists of the thyroid stimulating hormone receptor (TSHR) signaling pathway (AID 1259385); note: nearly all actives have a fitted effect of over 20% in size
Sequence of Thyrotropin receptor (Homo sapiens) (P16473 whole entry, looked up): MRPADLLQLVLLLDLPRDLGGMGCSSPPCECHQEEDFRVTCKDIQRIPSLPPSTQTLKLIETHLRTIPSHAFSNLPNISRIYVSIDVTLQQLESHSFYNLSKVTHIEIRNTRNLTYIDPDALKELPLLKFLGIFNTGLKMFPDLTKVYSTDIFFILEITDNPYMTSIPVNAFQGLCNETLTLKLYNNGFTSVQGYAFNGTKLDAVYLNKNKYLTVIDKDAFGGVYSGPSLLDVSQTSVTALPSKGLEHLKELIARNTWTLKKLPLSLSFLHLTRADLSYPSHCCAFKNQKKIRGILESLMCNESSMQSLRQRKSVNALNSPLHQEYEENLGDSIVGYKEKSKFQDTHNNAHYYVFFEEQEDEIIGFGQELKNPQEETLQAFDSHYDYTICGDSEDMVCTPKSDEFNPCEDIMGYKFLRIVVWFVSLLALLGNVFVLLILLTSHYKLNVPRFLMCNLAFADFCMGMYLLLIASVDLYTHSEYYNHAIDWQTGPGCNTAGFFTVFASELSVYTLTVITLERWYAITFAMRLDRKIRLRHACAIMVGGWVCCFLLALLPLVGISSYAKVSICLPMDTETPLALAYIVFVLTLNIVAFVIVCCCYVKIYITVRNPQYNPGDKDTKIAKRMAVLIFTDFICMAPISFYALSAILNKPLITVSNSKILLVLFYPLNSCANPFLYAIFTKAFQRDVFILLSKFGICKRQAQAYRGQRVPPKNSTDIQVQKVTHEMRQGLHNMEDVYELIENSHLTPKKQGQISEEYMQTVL
In short: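 TSHR-HEK293 cells were plated and held 18 h at 37C/5% CO2, then given compound plus Ro20-1724 and stimulated with TSH at 1.5 ng/mL final. After 30 min at room temperature, cAMP was detected with cAMP-d2/anti-cAMP-cryptate (1 h) by fluorescence.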

[6] = qHTS assay to identify small molecule agonists of the estrogen receptor alpha (ER-alpha) signaling pathway in the presence of an antagonist - cell viability counter screen (AID 1259386; active = well fitted curve in the direction sought with a large enough effect in the repeat runs; an effect the other way counts as inactive or inconclusive;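 note: series mostly up to about 92 µM; cells exposed to compounds for 22 h at 37 °C before the viability read; nearly all actives have a fitted effect of over 30% in size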)
In short: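 VM7Luc4E2 cells (endogenous full-length ER-alpha, 4×ERE-luciferase) were held 5 days in phenol red-free medium with 10% charcoal-stripped FBS, plated, then given 10.0nM ICI-182,780 and compounds at 15 concentrations for 22hr at 37C; viability read by CellTiter-Fluor fluorescence.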

[7] = target: Progesterone receptor (Homo sapiens) (UniProt P06401); assay: qHTS assay to identify small molecule agonists of the progesterone receptor (PR) signaling pathway (AID 1346784); note: nearly all actives have a fitted effect of over 30% in size
Sequence of Progesterone receptor (Homo sapiens) (P06401 whole entry, looked up): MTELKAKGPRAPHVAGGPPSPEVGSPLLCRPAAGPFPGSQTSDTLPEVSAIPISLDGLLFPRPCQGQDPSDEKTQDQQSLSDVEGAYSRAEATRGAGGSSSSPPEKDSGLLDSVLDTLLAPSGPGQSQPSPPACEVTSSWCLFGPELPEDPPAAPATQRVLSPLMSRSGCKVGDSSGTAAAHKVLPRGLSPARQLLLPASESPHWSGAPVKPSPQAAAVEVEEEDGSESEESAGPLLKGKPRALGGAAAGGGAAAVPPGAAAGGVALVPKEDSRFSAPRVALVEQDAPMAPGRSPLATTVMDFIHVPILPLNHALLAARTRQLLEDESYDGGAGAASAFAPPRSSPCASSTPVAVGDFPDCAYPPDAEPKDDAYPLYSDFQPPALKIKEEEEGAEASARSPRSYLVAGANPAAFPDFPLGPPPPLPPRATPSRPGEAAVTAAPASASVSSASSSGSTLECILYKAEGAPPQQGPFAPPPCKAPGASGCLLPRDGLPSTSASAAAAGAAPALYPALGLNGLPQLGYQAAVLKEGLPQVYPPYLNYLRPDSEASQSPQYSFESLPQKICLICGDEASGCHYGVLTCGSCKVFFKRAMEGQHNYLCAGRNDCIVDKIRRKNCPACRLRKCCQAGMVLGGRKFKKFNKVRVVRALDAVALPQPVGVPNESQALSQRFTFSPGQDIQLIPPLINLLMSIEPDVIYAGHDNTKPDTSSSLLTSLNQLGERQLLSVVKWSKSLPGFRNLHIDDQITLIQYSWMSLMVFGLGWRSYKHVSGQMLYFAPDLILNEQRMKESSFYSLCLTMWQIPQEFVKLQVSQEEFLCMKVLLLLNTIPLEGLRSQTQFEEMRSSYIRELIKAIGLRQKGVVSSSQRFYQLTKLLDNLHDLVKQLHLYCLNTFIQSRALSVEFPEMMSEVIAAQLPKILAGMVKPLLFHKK
In short: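 Agonist mode, quantitative HTS format in a HEK 293T line expressing a UAS-controlled beta-lactamase reporter; 16 hr compound exposure at 37C in 2% charcoal-stripped FBS, then LiveBLAzer B/G FRET fluorescence.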

[8] = target: Progesterone receptor (Homo sapiens) (UniProt P06401); assay: qHTS assay to identify small molecule antagonists of the progesterone receptor (PR) signaling pathway (AID 1346795; active = well fitted inhibition curve with a large enough effect in the signal ratio in the repeat runs, not every such curve was filed as active; the % refers to the signal ratio; note: potency is the fitted concentration of half-maximal effect)
In short: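 HEK293T PR-UAS-bla reporter cells in charcoal-stripped serum (2%) received compound after a 6 hr settling period, followed by R5020 agonist at 1 nM final; 16 hr incubation preceded the FRET substrate step and fluorescence measurement.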

[9] = qHTS assay to identify small molecule antagonists of the progesterone receptor (PR) signaling pathway - cell viability counter screen (AID 1346798; active = well fitted curve in the direction sought with a large enough effect in the repeat runs; an effect the other way counts as inactive or inconclusive; note: series mostly up to about 92 µM; nearly all actives have a fitted effect of over 50% in size)
In short: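 Same-well multiplex: after 16 hr at 37C with compound and R5020 stimulation, HEK293T cells carrying a UAS-bla reporter received LiveBLAzer substrate (2 hr RT), then CellTiter-Glo (30 min RT) for luminescent viability.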

[10] = qHTS assay to identify small molecule agonists of the progesterone receptor (PR) signaling pathway - cell viability counter screen (AID 1346799); note: nearly all actives have a fitted effect of over 45% in size
In short: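 Counter screen for cytotoxicity: compound-treated PR-UAS-bla HEK293T cells (16 hr, 37C, 5% CO2) were assayed with CellTiter-Glo, luminescence measured after 30 min at room temperature.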
% is set by controls: 0 for no effect and ±100 for the full control effect.

C#CCN[C@@H]1CCc2ccccc21
inactive: outcome [1] | outcome [2] | Potency [3] | outcome [4] | outcome [5] | outcome [6] | Potency [7] | Potency [8] | outcome [9] | outcome [10]

CC(C)COC(=O)c1ccccc1
inactive: outcome [1] | outcome [2] | Potency [3] | outcome [4] | outcome [5] | Potency [7]

CCC(=O)c1c(O)cc(O)cc1O
inactive: outcome [1] | outcome [2] | Potency [3] | outcome [4] | outcome [5] | outcome [6] | Potency [7] | outcome [9] | outcome [10]

CCO[Si](CC)(OCC)OCC
inactive: outcome [1] | outcome [2] | Potency [3] | outcome [4] | outcome [5] | outcome [6] | Potency [7] | Potency [8] | outcome [9] | outcome [10]

N[C@@H](CSCCCO)C(=O)O
inactive: activation [1] -0.115% [at 19 µM] | activity change, negative = cytotoxicity [2] 8.62% [at 19 µM] | activation [3] -1.71% [at 19 µM] | cAMP activity change [4] -1.7% [at 18.9 µM] | activity change, negative = inhibition [5] -0.731% [at 19 µM] | activity change, negative = cytotoxicity [6] -1.24% [at 19 µM] | activation [7] -0.517% [at 19 µM] | activity change, negative = inhibition [8] 8.75% [at 18.9 µM] | activity change, negative = cytotoxicity [9] -3.41% [at 18.9 µM] | activity change, negative = cytotoxicity [10] 4.73% [at 19 µM]

CC(C)C1OCCN1CCOC(=O)NCCCCCCNC(=O)OCCN1CCOC1C(C)C (configuration not stated)
inactive: outcome [1] | outcome [2] | Potency [3] | outcome [4] | outcome [5] | outcome [6] | Potency [7] | Potency [8] | outcome [9] | outcome [10]

COc1cc2c(cc1OC)C(=O)C(CC1CCN(Cc3ccccc3)CC1)C2 (configuration not stated)
inactive: outcome [1] | outcome [2] | Potency [3] | outcome [4] | outcome [5] | Potency [7] | Potency [8] | outcome [9] | outcome [10]

CC(=O)CC(=O)OC(C)(C)C
inactive: outcome [1] | outcome [2] | Potency [3] | outcome [4] | outcome [5] | outcome [6] | Potency [7] | Potency [8] | outcome [9] | outcome [10]

COc1ccc(CCO)cc1
inactive: outcome [1] | outcome [2] | outcome [4] | outcome [5] | outcome [6] | Potency [7] | Potency [8] | outcome [9]

COC(C)(OC)OC
inactive: outcome [1] | outcome [2] | Potency [3] | outcome [4] | outcome [5] | Potency [7] | Potency [8] | outcome [9] | outcome [10]

COc1cc(/C=C/C(N)=O)cc(OC)c1OC
inactive: outcome [1] | outcome [2] | Potency [3] | outcome [4] | outcome [5] | outcome [6] | Potency [7] | Potency [8] | outcome [9] | outcome [10]

Cc1cc(C)c(C(=O)O)c(C)c1
inactive: outcome [2] | Potency [3] | outcome [4] | outcome [5] | outcome [6] | Potency [7] | Potency [8] | outcome [9] | outcome [10]

CC(C)(CO)C(O)C(=O)NCCCO (configuration not stated)
inactive: outcome [2] | Potency [3] | outcome [4] | outcome [5] | outcome [6] | Potency [7] | Potency [8] | outcome [9] | outcome [10]

CCC(C(=O)OCCN1CCOC(c2ccccc2)C1C)c1ccccc1 (configuration not stated)
active: Potency [8] 23.7 µM
inactive: outcome [2] | Potency [3] | outcome [4] | outcome [5] | outcome [6] | Potency [7]

CC(=O)c1cc(C)oc1C
inactive: outcome [1] | outcome [2] | outcome [6] | Potency [7] | Potency [8] | outcome [9] | outcome [10]

CC(=O)CCc1ccc(OC(C)=O)cc1
inactive: outcome [2] | Potency [3] | outcome [4] | outcome [5] | outcome [6] | Potency [7] | Potency [8] | outcome [9] | outcome [10]

CC(Oc1cc(Cl)ccc1Cl)C(=O)O (configuration not stated)
inactive: outcome [1] | outcome [2] | outcome [6] | Potency [7] | Potency [8] | outcome [9] | outcome [10]

Cc1c(Cl)cccc1Cl
inactive: outcome [2] | Potency [3] | outcome [4] | outcome [5] | outcome [6] | Potency [7] | Potency [8]

CCCC(=O)Nc1ccc(OCC(O)CNC(C)C)c(C(C)=O)c1 (configuration not stated)
inactive: outcome [2] | Potency [3] | outcome [4] | outcome [5] | outcome [6] | Potency [7] | Potency [8] | outcome [9] | outcome [10]

CC1=C(O)C(=O)C(C)O1 (configuration not stated)
inactive: outcome [2] | Potency [3] | outcome [4] | outcome [5] | outcome [6] | Potency [7] | Potency [8] | outcome [9] | outcome [10]

CCN1CCCC1CN (configuration not stated)
inactive: outcome [2] | Potency [3] | outcome [4] | outcome [5] | outcome [6] | Potency [7] | Potency [8] | outcome [9]

CC(=O)O[C@H]1C[C@@H]2CC[C@@]1(C)C2(C)C
inactive: outcome [1] | outcome [2] | outcome [4] | outcome [5] | outcome [6] | Potency [7] | Potency [8] | outcome [9] | outcome [10]

CCCCCCCCCCCCCCCCCCOCCO
inactive: activity change, negative = cytotoxicity [2] 4.32% [at 19 µM] | activation [3] -1.02% [at 19 µM] | cAMP activity change [4] -0.284% [at 18.9 µM] | activity change, negative = inhibition [5] -0.175% [at 19 µM] | activity change, negative = cytotoxicity [6] 0.983% [at 19 µM] | activation [7] 3.24% [at 19 µM] | activity change, negative = inhibition [8] -1.49% [at 18.9 µM]

CC(=O)N[C@@H](CO)C(=O)N[C@@H](CC(=O)O)C(=O)N[C@@H](CCCCN)C(=O)N1CCC[C@H]1C(=O)O (Ac-SDKP-OH)
inactive: outcome [1] | outcome [2] | outcome [6] | Potency [7] | Potency [8] | outcome [9] | outcome [10]

Fc1ccccc1
inactive: outcome [2] | Potency [3] | outcome [4] | outcome [5] | outcome [6] | Potency [7] | Potency [8] | outcome [9] | outcome [10]

OCCN1CCOCC1
inactive: outcome [2] | Potency [3] | outcome [4] | outcome [5] | outcome [6] | Potency [7] | Potency [8] | outcome [9] | outcome [10]

CCc1occc(=O)c1O
inactive: outcome [2] | Potency [3] | outcome [4] | outcome [5] | outcome [6] | Potency [7] | Potency [8] | outcome [9] | outcome [10]
